Over roughly 8,300 sequences, “log2 fold change of degron read counts, EGFP-low vs EGFP+ sorted cells (limma voom), compound-induced degradation” has its median near -1.1; the highest 2% begin near 3.2. The entries come from a sample that favours the highest values as a whole.
T1: CRBN, Q96SW2
T1 chain: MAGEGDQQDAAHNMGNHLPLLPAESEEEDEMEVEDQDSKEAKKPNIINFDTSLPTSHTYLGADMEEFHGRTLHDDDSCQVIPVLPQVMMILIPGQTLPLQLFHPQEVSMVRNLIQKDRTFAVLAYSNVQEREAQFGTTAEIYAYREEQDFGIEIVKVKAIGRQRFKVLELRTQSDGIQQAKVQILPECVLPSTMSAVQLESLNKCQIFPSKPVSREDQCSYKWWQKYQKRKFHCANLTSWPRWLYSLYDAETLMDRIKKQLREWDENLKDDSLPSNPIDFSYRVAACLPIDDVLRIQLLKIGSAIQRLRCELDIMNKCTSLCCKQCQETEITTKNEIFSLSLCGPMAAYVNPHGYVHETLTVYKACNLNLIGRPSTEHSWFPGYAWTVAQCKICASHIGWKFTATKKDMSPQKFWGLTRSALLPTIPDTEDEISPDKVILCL


Target: T1, CRBN, Q96SW2
Assay: log2 fold change of degron read counts, EGFP-low vs EGFP+ sorted cells (limma voom), compound-induced degradation; higher = more compound-induced degradation of the degron-EGFP fusion; degrons are variants of IKZF1/3 zinc finger 2; compound dose not given here
Conditions: Jurkat, 18 h
[1] = compound: compound 19 (5-tert-butyl-thalidomide)
[2] = compound: compound 22 (5-morpholino-thalidomide)
[3] = compound: compound 33 (diphenyl IMiD analogue)
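Also: pooled lentiviral library of zinc finger degron-EGFP fusions in mCherry-positive Jurkat cells, FACS-sorted after compound exposure, with degron abundance counted by next-generation sequencing.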

Sequence	log2 fold change of degron read counts [1]	log2 fold change of degron read counts [2]	log2 fold change of degron read counts [3]	log2 fold change of degron read counts (compound: thalidomide)
FECPICGRRFTQKGNLLRHIKL [46F_47E_49P_50I_52G_53R_54R_55F_67L_, Q9UKT9]	-0.662	-1.27	0.491	2.58
FRCPQCGADFTQKGNLLRHIKL [46F_47R_49P_50Q_52G_53A_54D_55F_67L_, Q9UKT9]	-3.08	-3.48	-0.625	-1.35
LCCNQCGFCCTQKGNLLRHIKL [46L_47C_49N_50Q_52G_53F_54C_55C_67L_, Q9UKT9]	-1.92	-2.67	-1.9	-2
FDCDICGAFFTQKGNLLRHIKL [46F_47D_49D_50I_52G_53A_54F_55F_67L_, Q9UKT9]	-1.35	-2.45	-1.91	-1.7
LMCEICGFKCTQKGNLLRHIKL [46L_47M_49E_50I_52G_53F_54K_55C_67L_, Q9UKT9]	0.00993	-0.209	0.918	1.45
FHCNQCGHMFTQKGNLLRHIKL [46F_47H_49N_50Q_52G_53H_54M_55F_67L_, Q9UKT9]	-2.28	-2.39	-2.58	-2.2
FLCDICGATFTQKGNLLRHIKL [46F_47L_49D_50I_52G_53A_54T_55F_67L_, Q9UKT9]	-1.67	-1.74	-0.434	-0.565
FQCDICGATFTQKGNLLRHIKL [46F_47Q_49D_50I_52G_53A_54T_55F_67L_, Q9UKT9]	-0.685	1.86	0.81	3.25
FCCDICGATFTQKGNLLRHIKL [46F_47C_49D_50I_52G_53A_54T_55F_67L_, Q9UKT9]	0.685	1.05	1.24	0.177
FTCPICGATFTQKGNLLRHIKL [46F_47T_49P_50I_52G_53A_54T_55F_67L_, Q9UKT9]	0.225	2.5	2.28	2.88
FWCPICGATFTQKGNLLRHIKL [46F_47W_49P_50I_52G_53A_54T_55F_67L_, Q9UKT9]	2.22	3.57	1.64	0.523
FGCNICGATFTQKGNLLRHIKL [46F_47G_49N_50I_52G_53A_54T_55F_67L_, Q9UKT9]	0.0778	1.89	1.52	0.109
FLCPICGATFTQKGNLLRHIKL [46F_47L_49P_50I_52G_53A_54T_55F_67L_, Q9UKT9]	-1.02	-0.515	1.48	1.68
FQCNICGATFTQKGNLLRHIKL [46F_47Q_49N_50I_52G_53A_54T_55F_67L_, Q9UKT9]	-0.501	1.47	1.42	3.87
FYCPICGATFTQKGNLLRHIKL [46F_47Y_49P_50I_52G_53A_54T_55F_67L_, Q9UKT9]	3.2	3.57	2.42	1.16
FDCPICGATFTQKGNLLRHIKL [46F_47D_49P_50I_52G_53A_54T_55F_67L_, Q9UKT9]	1.59	0.119	1.11	1.68
FYCNICGATFTQKGNLLRHIKL [46F_47Y_49N_50I_52G_53A_54T_55F_67L_, Q9UKT9]	0.426	2.67	0.933	-0.961
FECPICGATFTQKGNLLRHIKL [46F_47E_49P_50I_52G_53A_54T_55F_67L_, Q9UKT9]	0.0819	-0.536	1.91	2.9
FICPQCGADFTQKGNLLRHIKL [46F_47I_49P_50Q_52G_53A_54D_55F_67L_, Q9UKT9]	-3.68	-2.36	-1.84	-2.04
FFCPICGHLFTQKGNLLRHIKL [46F_47F_49P_50I_52G_53H_54L_55F_67L_, Q9UKT9]	-0.994	-0.746	-0.828	-1.02
LLCEICGFFCTQKGNLLRHIKL [46L_47L_49E_50I_52G_53F_54F_55C_67L_, Q9UKT9]	-0.357	-0.957	-0.00991	0.351
FMCDICGAMFTQKGNLLRHIKL [46F_47M_49D_50I_52G_53A_54M_55F_67L_, Q9UKT9]	-1.51	-1.89	0.647	-1.45
FGCPICGRQFTQKGNLLRHIKL [46F_47G_49P_50I_52G_53R_54Q_55F_67L_, Q9UKT9]	2.87	0.813	0.341	-0.4
LECPICGFVCTQKGNLLRHIKL [46L_47E_49P_50I_52G_53F_54V_55C_67L_, Q9UKT9]	-0.508	-0.452	1.81	2.84
FRCPVCGAYFTQKGNLLRHIKL [46F_47R_49P_50V_52G_53A_54Y_55F_67L_, Q9UKT9]	-0.775	0.429	1.02	1.64
LHCEICGFQCTQKGNLLRHIKL [46L_47H_49E_50I_52G_53F_54Q_55C_67L_, Q9UKT9]	2.39	2.27	1.7	1.64
LCCNQCGFNCTQKGNLLRHIKL [46L_47C_49N_50Q_52G_53F_54N_55C_67L_, Q9UKT9]	-2	-2.61	-2.13	-1.77
FTCDVCGARFTQKGNLLRHIKL [46F_47T_49D_50V_52G_53A_54R_55F_67L_, Q9UKT9]	0.31	1.8	0.304	1.36

From the supplement of paper PMC12645437, “Orthogonal IMiD-Degron Pairs Induce Selective Protein Degradation in Cells” (ACS Chemical Biology, 2025)
